Screening data as filed in PubChem.
CYP2C19 activ: activators of human cytochrome P450 2C19. P33261. recombinant CYP2C19, luciferin-H EGE luminescence; hits give high values; 0 = fully inhibited enzyme, 1 = untreated enzyme. activation factor at 5 µM. 96,000 tested, under 10 active. AID 1025;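 active = activation factor of at least 2 at 5 µM in the primary screen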
Target sequence (P33261 whole entry, looked up): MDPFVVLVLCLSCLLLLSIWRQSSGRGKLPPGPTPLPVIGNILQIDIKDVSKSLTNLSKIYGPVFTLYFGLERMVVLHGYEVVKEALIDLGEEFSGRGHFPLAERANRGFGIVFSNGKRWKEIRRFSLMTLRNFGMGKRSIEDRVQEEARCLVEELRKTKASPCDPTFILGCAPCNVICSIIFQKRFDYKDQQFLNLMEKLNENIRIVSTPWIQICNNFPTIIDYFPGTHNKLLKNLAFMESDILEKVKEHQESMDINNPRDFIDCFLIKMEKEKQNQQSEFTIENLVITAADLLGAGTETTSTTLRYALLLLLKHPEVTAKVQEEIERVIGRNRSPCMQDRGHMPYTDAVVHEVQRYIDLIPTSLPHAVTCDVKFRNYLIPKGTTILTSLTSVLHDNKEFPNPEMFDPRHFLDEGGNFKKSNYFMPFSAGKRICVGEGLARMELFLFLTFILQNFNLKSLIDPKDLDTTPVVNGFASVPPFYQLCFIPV
CYP2C9 inhib: blocks human cytochrome P450 2C9 | P11712 | CYP2C9 Supersomes, luciferin-H conversion, luminescence | inhibition, % at 5 µM | 96,000 compounds, 20% hits | AID 777;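 active = blocking of liver enzyme CYP2C9 beyond about 50% at 5 µM, limit read from the data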
PLK1 inh: blocks human PLK1 kinase activity | 97,000 compounds, 0.53% hits | inhibition, % at 10 µM | AID 619 | P53350 | recombinant PLK1 kinase, TR-FRET peptide phosphorylation;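 active = inhibition of 50% or more in the single-concentration screen; inactive = inhibition below 50%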
CYP2C9 act: CYP2C9 (human) activation; P11712; recombinant CYP2C9, luciferin-H conversion, luminescence; hits give high values; factor 1 = untreated enzyme, 0 = blocked; activation factor at 5 µM; 96,000 compounds, 1.4% hits; AID 1024;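 active = activation factor of 2 or more for CYP2C9 at a 5 µM dose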
CYP2C19 inh: blocks human cytochrome P450 2C19; P33261; CYP2C19 Supersomes, luciferin-H EGE luminescence, 30 min; inhibition, % at 5 µM; 96,000 compounds, 21% hits;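 active = CYP2C19 inhibition above a set limit at 5 µM in the primary screen, cut at about 50% in these data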
Plk1 PBD FP: Plk1 (human) PBD binding inhibition. P53350. Plk1 PBD phosphopeptide binding, fluorescence polarization. inhibition, %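 (tested at about 20 µM)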. 97,000 compounds, 0.13% hits. AID 693; in the data active = inhibition above about 34%, passing the limit was not always enough
Each line names hits and unclear results; the compound was inactive in the other large screens. Sampled rows, rich in hits. Any-hit rate of the full collection: about 28%.

CNP(=S)(NC)OCCOc1ccc(OC)cc1	CYP2C19 inh 84
CC1N(O)C2CCCCCC2N1O (stereo unspecified)	none
Fc1ccc2c(c1)nnn2C1CCN(Cc2c(Cl)cccc2Cl)CC1	none (no result: CYP2C19 activ, CYP2C9 inhib, CYP2C9 act, CYP2C19 inh)
Cc1ccc(-c2nc3ccccc3c(=O)n2-n2cccc2)cc1	none
O=c1c2ccccc2nc(-c2cccs2)n1-c1ccccc1	none
COc1ccc(C2(C#N)CC[N+](C)(C)CC2)cc1	none
NCC(CC(=O)O)C1CCCCC1 (stereo unspecified)	none
Clc1ccccc1CN1CCN(c2ccccc2)CC1	CYP2C19 inh 99
O=P(Nc1ccccc1Cl)(c1ccccc1)c1nc2c(s1)CCCC2 (stereo unspecified)	none
Cc1nc2ccc(Cl)cn2c1P(=S)(N1CCOCC1)N1CCOCC1	none (no result: PLK1 inh, Plk1 PBD FP)
O=C(c1cccc(N2CCCC2=O)c1)N1CCC2(CC1)OCCO2	none
CCOC(=O)C1C(=O)NC23CCCC2C1c1ccccc1O3 (stereo unspecified)	none
CC1(C)CC(=O)C(C=NCCN2CCN(C(=O)Cc3ccccc3)CC2)=C(O)C1	none
COC(=O)C(O)(c1cn(C)c2ccccc12)C(F)(F)F (stereo unspecified)	CYP2C9 act 2.8
CCc1nc2ccccc2c(=O)n1-c1ccc2ccccc2c1	CYP2C19 inh 93
CN1C(=O)N(C)C(=O)C2(Cc3c(nc4ccccn4c3=O)N3CCC(Cc4ccccc4)CC32)C1=O (stereo unspecified)	none (no result: PLK1 inh, Plk1 PBD FP)
Cc1cccn2c(=O)c3c(nc12)N1CCC(Cc2ccccc2)CC1C1(C3)C(=O)N(C)C(=O)N(C)C1=O (stereo unspecified)	CYP2C9 inhib 91
COc1ccc2nc(NC(=O)CCc3nc(C4=CCN(C)CC4)no3)sc2c1	CYP2C9 inhib 75 (no result: PLK1 inh, Plk1 PBD FP)
Cc1nnc2n1-c1ccc(Br)cc1C(c1ccccc1Cl)=NC2	none
CCC(=NCCc1c[nH]c2ccccc12)c1c(O)n(C)c(=O)n(C)c1=O	CYP2C9 inhib 50.2, CYP2C19 inh 59.3
Fc1ccccc1CCNCc1cccc(Cl)c1Cl	CYP2C19 inh 86
O=C(CN1CCN(Cc2cccc(Cl)c2)C1=O)N1CCC2(CC1)OCCO2	none
COc1ccc(Cn2c(O)c(C=NCCCn3ccnc3)c(=O)[nH]c2=O)cc1	CYP2C9 inhib 62.8
COc1ccc(C2SCC(=O)Nc3c2c(C)nn3-c2ccccc2)cc1 (stereo unspecified)	CYP2C9 inhib 52.2
S=C(c1ccc(Cl)cc1)N1CCOCC1	CYP2C19 inh 65.9
Cn1c(O)c(C=NC2C(=O)C3(C)CCC2C3(C)C)c(=O)n(C)c1=O (stereo unspecified)	none
Cc1ccc(Cn2nnnc2CN2CCC(n3nnc4cc(C(F)(F)F)ccc43)CC2)cc1	CYP2C9 inhib 73
Cc1[nH]c2ccccc2c1C1=CCNCC1	CYP2C9 inhib 74
Cc1nc2sccc2c(=O)n1-c1ccccc1Cl	CYP2C19 inh 63
Clc1cccc(Cl)c1CN1CCN(c2ccccc2)CC1	CYP2C19 inh 95
Cc1cccn2c(=O)c3cc(C(=O)N4CCC5(CC4)OCCO5)n(C)c3nc12	none
N#Cc1cc2c(nc1SCC(=O)Nc1cc(Cl)ccc1Cl)C1CCN2CC1	none (no result: CYP2C19 activ, CYP2C9 inhib, CYP2C9 act, CYP2C19 inh)
CC(=O)c1ccc(OC(NC(=O)c2ccco2)C(Cl)(Cl)Cl)cc1 (stereo unspecified)	none
O=C(c1cc2c(s1)CCCC2)N1CCC2(CC1)OCCO2	CYP2C19 inh 92
N#Cc1cc2c(nc1SCC(=O)Nc1ccc(Cl)cc1)C1CCN2CC1	CYP2C9 inhib 84, CYP2C19 inh 92
CC(O)(CS(=O)(=O)c1cccc(C(F)(F)F)c1)C(=O)Nc1cccc(C(F)(F)F)c1 (stereo unspecified)	CYP2C19 inh 51
CCCC(=O)NC(Oc1ccccc1Cl)C(Cl)(Cl)Cl (stereo unspecified)	CYP2C9 inhib 59.4, CYP2C19 inh 80.4
CCC(=NCCCN(C)C)c1c(O)n(-c2ccc(OC)cc2)c(=O)[nH]c1=O	none
CCCC12CN3CN(C1)CC(CCC)(C3)C2O (stereo unspecified)	none
COc1ccc(/C=C2/C(=O)NC(=O)N(C3CCCCC3)C2=O)cc1CSc1ccccn1	CYP2C19 inh 56
O=C(CCS(=O)(=O)c1ccc(Br)cc1)N1CCC2(CC1)OCCO2	none (no result: PLK1 inh, Plk1 PBD FP)
